Hits are enriched below; roughly 18% of the tested compounds scored in any of these assays.
IL-1B inflam inh = blocks inflammasome-driven IL-1 beta release. THP-1 LPS/ATP IL-1B secretion, AlphaLISA, 16 h; stronger effect = lower value. activity change, % at 57.5 µM. 4.7% of 360,000 active; in the data active means activity change below about -50%; inconclusive means mostly about -30% to -49%
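Secreted IL-1B measured by AlphaLISA bead assay after 16 h compound exposure of THP-1 cells; compounds (final up to 57.5 uM) added 1 h before LPS (250 ng/mL) and ATP (1.25 mM) stimulation; lower signal means less secretion.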
DT40 TDP1 no CPT = qHTS for Inhibitors of human tyrosyl-DNA phosphodiesterase 1 (TDP1): qHTS in cells in absence of CPT; DT40 Tdp1-/- hTDP1 cells, no CPT, ATP luminescence, 48 h; 15% of 420,000 active; Potency, µM (doses to about 46.2 µM), actives largely listed as inhibitors; further: nearly all actives have a fitted effect of over 55% in size
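Camptothecin absent (DMSO only). Human TDP1-complemented DT40 knockout cells, 400 cells/well, 37 °C for minimum 48 hr; ATP measured via CellTiter-Glo, 30 min dark incubation, luminescence.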
Six1-Eya2 blk = inhibitors of human Six1/Eya2 interaction; Q15475+O00167; AlphaScreen GST-Six1/His-Eya2 binding, biochemical; stronger effect = lower value; activity change, % (test concentration not listed); 0.56% of 360,000 active; AID 651725; in the data active means activity change below about -65%; inconclusive means mostly about -30% to -63%
Target sequence (O00167 whole entry, looked up): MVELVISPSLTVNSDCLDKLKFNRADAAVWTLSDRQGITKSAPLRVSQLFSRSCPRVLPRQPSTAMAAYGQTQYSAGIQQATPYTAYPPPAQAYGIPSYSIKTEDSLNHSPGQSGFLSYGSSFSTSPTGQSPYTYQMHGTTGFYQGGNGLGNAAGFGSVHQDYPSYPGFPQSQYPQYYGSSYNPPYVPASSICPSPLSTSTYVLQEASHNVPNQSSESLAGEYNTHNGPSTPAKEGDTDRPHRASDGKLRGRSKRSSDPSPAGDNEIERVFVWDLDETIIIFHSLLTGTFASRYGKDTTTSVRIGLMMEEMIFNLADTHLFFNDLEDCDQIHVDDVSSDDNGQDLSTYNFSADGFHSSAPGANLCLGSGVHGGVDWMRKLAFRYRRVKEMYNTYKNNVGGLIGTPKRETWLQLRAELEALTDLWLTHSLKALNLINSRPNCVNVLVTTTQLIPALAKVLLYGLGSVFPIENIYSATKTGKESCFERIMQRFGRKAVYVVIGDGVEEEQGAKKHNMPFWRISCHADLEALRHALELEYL
Target sequence (Q15475 whole entry, looked up): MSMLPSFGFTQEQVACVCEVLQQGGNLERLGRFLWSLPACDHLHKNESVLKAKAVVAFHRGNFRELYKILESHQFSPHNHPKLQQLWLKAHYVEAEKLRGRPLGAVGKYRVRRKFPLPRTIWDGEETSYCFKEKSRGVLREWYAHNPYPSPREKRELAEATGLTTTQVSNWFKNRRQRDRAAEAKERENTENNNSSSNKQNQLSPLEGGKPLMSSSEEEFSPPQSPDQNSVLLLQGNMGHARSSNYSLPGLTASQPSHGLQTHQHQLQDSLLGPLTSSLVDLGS
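Six1/Eya2 binding was read as AlphaScreen signal after compounds were pinned into GST-Six1 plus His-tagged Eya2 (5X stock 250/500 nM) in pH 8.0 Tris/NaCl/TCEP buffer, beads added, then incubated 1 h, 37 C, dark.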
DT40 TDP1 CPT = growth inhibition of DT40 Tdp1-/-;hTDP1 cells with camptothecin (screen for TDP1 inhibitors); 12% of 420,000 active; chicken DT40 Tdp1-/-;hTDP1 cells + 20 nM CPT, ATP luminescence, 48 h; AID 686979; Potency, µM (titrated, usually from 46.2 µM), most hits filed as inhibitors; further: nearly all actives have a fitted effect of over 55% in size
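Chicken DT40 Tdp1-/- cells stably complemented with human TDP1 were seeded at 400 cells/well in medium containing 20 nM camptothecin, exposed to pin-transferred compounds, and grown at 37 °C for at least 48 hr. Viability was read as ATP luminescence.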
TDP1 inh = blocks human tyrosyl-DNA phosphodiesterase 1. recombinant TDP1, AlphaScreen DNA substrate cleavage. Potency, µM (top dose mostly 130 µM), most hits filed as inhibitors. 0.28% of 350,000 active; further: nearly all actives have a fitted effect of over 40% in size
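Recombinant human Tdp1 (E. coli-expressed, 1 nM final) preincubated with compounds 15 min at room temperature, then 5'-biotin/3'-phosphotyrosine-FITC DNA substrate (15 nM final) added for 5 min. AlphaScreen beads (10 ug/ml final) added 10 min; cleavage lowers signal.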
CtBP-E1A blk = blocks the CtBP interaction with E1A | 0.49% of 340,000 active | AID 651724 | activity change, % (no concentration beside the values) | AlphaScreen GST-E1A/His-CtBP binding, 1536-well; stronger effect = lower value; in the data active means activity change below about -65%; inconclusive means mostly about -30% to -63%
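GST-E1A and His-tagged CtBP (125 nM each as 5X stock) were preincubated with pin-transferred compound for 2 h at 37 °C in the dark, then glutathione donor and nickel acceptor beads were added for 1 h before AlphaScreen reading.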
Numbers stand for hits; [ ] = another dose, or the depositor's remark. Unless noted, the call rests on the fitted dose curve; in most records, active means well fitted curve in the direction sought with a large enough effect; inconclusive means small, poorly fitted or top-dose-only effect, or another doubt; inactive means no such curve, though single readings can be large; an effect the other way counts as inactive or inconclusive.

Screening CCS(=O)(=O)n1nc(-c2ccc(OC)cc2)nc1N returned IL-1B inflam inh inactive, DT40 TDP1 no CPT inactive, Six1-Eya2 blk inactive, DT40 TDP1 CPT inactive, TDP1 inh inactive and CtBP-E1A blk inactive.
`Cc1ccc(Cc2c(-c3ccccc3)nc3cc(C)ccn23)cc1` gave IL-1B inflam inh inactive, DT40 TDP1 no CPT 18µM, Six1-Eya2 blk inactive, DT40 TDP1 CPT 16µM and CtBP-E1A blk inactive.
Screening C/C(Cn1nnc([N+](=O)[O-])n1)=N\NC(=O)c1cccc(Cl)c1 returned IL-1B inflam inh inactive, DT40 TDP1 no CPT inconclusive, Six1-Eya2 blk inactive, DT40 TDP1 CPT 16µM, TDP1 inh inactive and CtBP-E1A blk inactive.
Screening OCCC1CN(Cc2cnc(-c3ccc(Cl)cc3)nc2)CCN1C1CCCC1 (centres undefined) returned IL-1B inflam inh -73.0, DT40 TDP1 no CPT 14.6µM, Six1-Eya2 blk inactive, DT40 TDP1 CPT 23.1µM, TDP1 inh inactive and CtBP-E1A blk inactive.
Cc1cc(=O)oc2cc(OCC3CC(c4ccccc4)=NO3)ccc12 (centres undefined) was read as IL-1B inflam inh inactive, DT40 TDP1 no CPT 18.4µM, Six1-Eya2 blk inactive, DT40 TDP1 CPT 16.4µM, TDP1 inh inactive and CtBP-E1A blk inactive.
For CC1(C(=O)NCc2ccco2)CCN1C(=O)C1(c2ccccc2)CC1 (centres undefined) the results were IL-1B inflam inh -107, DT40 TDP1 no CPT 5.2µM, Six1-Eya2 blk inactive, DT40 TDP1 CPT 4.6µM and CtBP-E1A blk inactive.
O=C1OC(c2ccccc2)Cc2cc(C(=O)N3CCN(c4ccc(F)cc4)CC3)ccc21 (centres undefined) was read as IL-1B inflam inh inactive, DT40 TDP1 no CPT inconclusive, Six1-Eya2 blk inactive, DT40 TDP1 CPT 18.4µM, TDP1 inh inactive and CtBP-E1A blk inactive.
`CNc1nc(N/N=C/c2cc([N+](=O)[O-])ccc2F)nc(Nc2ccccc2)n1` gave IL-1B inflam inh -97, DT40 TDP1 no CPT 7.3µM, Six1-Eya2 blk inactive and DT40 TDP1 CPT 13µM.
For COc1ccc(NC(=O)C2CCC(C(C)(C)C)CC2)cc1S(=O)(=O)N1CCOCC1 (centres undefined) the results were IL-1B inflam inh inactive, DT40 TDP1 no CPT inconclusive, Six1-Eya2 blk inactive, DT40 TDP1 CPT 21µM, TDP1 inh inactive and CtBP-E1A blk inactive.
Screening CC1(C)Cc2c(sc3c2c(=N)n(Cc2ccco2)c(=O)n3CC(=O)Nc2cccc(Cl)c2)CO1 returned IL-1B inflam inh inconclusive, DT40 TDP1 no CPT 20.6µM, Six1-Eya2 blk inactive, DT40 TDP1 CPT inconclusive, TDP1 inh inactive and CtBP-E1A blk inactive.
Screening CCCOc1ccc(CNC(=O)Cn2cc3c(n2)-c2c(oc(C(=O)N4CCOCC4)c2C)CC3)cc1 returned DT40 TDP1 no CPT 23µM, DT40 TDP1 CPT inconclusive and TDP1 inh inactive.
`CCn1cc2nc(SCC(=O)Nc3ccc(F)cc3F)n(Cc3ccccc3)c(=O)c2n1` gave IL-1B inflam inh inactive, DT40 TDP1 no CPT inconclusive, Six1-Eya2 blk inactive, DT40 TDP1 CPT 23µM and TDP1 inh inactive.
Screening COc1cccc(C2=N/C(=C\N(C)C)C(=O)O2)c1 returned IL-1B inflam inh -61, DT40 TDP1 no CPT 23µM, Six1-Eya2 blk inactive, DT40 TDP1 CPT inconclusive, TDP1 inh inactive and CtBP-E1A blk inactive.
O=C(c1ccc(COc2ccccc2Cl)o1)N1N=C(C(F)F)CC1(O)C(F)F (centres undefined) was read as IL-1B inflam inh inconclusive, DT40 TDP1 no CPT 16µM, Six1-Eya2 blk inactive, DT40 TDP1 CPT 23µM, TDP1 inh inactive and CtBP-E1A blk inactive.
For COC(=O)Nc1ccc(S(=O)(=O)N2CCC(C)CC2)cc1 the results were IL-1B inflam inh inactive, DT40 TDP1 no CPT inactive, Six1-Eya2 blk inactive, DT40 TDP1 CPT inactive, TDP1 inh inactive and CtBP-E1A blk inactive.
Screening Cn1cccc1-c1cc(C(=O)N/N=C/c2cccc(O)c2)[nH]n1 returned IL-1B inflam inh -70, DT40 TDP1 no CPT inconclusive, Six1-Eya2 blk inactive, DT40 TDP1 CPT inconclusive, TDP1 inh inactive and CtBP-E1A blk inactive.
`N#CC(c1ccccc1)C(CC(=O)c1ccccc1)c1ccccc1` (centres undefined) gave IL-1B inflam inh inactive, DT40 TDP1 no CPT inconclusive, Six1-Eya2 blk inactive, DT40 TDP1 CPT inconclusive and CtBP-E1A blk inactive.
O=C(Nc1cccc(C(F)(F)F)c1)c1cccnc1N1CCCC1 was read as IL-1B inflam inh inactive, DT40 TDP1 no CPT inconclusive, Six1-Eya2 blk inactive, DT40 TDP1 CPT inconclusive, TDP1 inh inactive and CtBP-E1A blk inactive.
For Cc1cccc(C)c1N1C(=O)c2ccccc2NC(=O)C1C(=O)NCCc1ccccc1 (centres undefined) the results were IL-1B inflam inh inactive, DT40 TDP1 no CPT inactive, Six1-Eya2 blk inactive, DT40 TDP1 CPT inactive and CtBP-E1A blk inactive.
Screening CC1(C)CC(NC(=O)C2CCCCC2C(=O)O)CC(C)(C)N1 (centres undefined) returned IL-1B inflam inh inactive, DT40 TDP1 no CPT inactive, Six1-Eya2 blk inactive, DT40 TDP1 CPT inactive, TDP1 inh inactive and CtBP-E1A blk inactive.
Cc1cccc(N(C)c2cc(C)nc3ncnn23)c1 was read as IL-1B inflam inh inconclusive, DT40 TDP1 no CPT inactive, Six1-Eya2 blk inactive, DT40 TDP1 CPT inactive, TDP1 inh inactive and CtBP-E1A blk inactive.
O=C(C#Cc1ccccc1)c1ccco1 was read as IL-1B inflam inh -101, DT40 TDP1 no CPT 0.58µM, Six1-Eya2 blk inactive, DT40 TDP1 CPT 1.3µM, TDP1 inh inactive and CtBP-E1A blk inactive.
O=C(CC(=O)c1c(F)cccc1Cl)c1ccccc1O was read as IL-1B inflam inh inactive, DT40 TDP1 no CPT 12µM, Six1-Eya2 blk inconclusive, DT40 TDP1 CPT inconclusive and CtBP-E1A blk inactive.
For COc1ccc(-c2noc(-c3ccccc3C(=O)Nc3cccnc3)n2)cc1 the results were IL-1B inflam inh inactive, DT40 TDP1 no CPT inconclusive, Six1-Eya2 blk inactive, DT40 TDP1 CPT inconclusive, TDP1 inh inactive and CtBP-E1A blk inactive.
Screening CC(C)(C)c1ccccc1OCC(O)CN1CCN(c2ccccn2)CC1 (centres undefined) returned IL-1B inflam inh inactive, DT40 TDP1 no CPT inconclusive, Six1-Eya2 blk inactive, DT40 TDP1 CPT 16µM and CtBP-E1A blk inactive.
CCCCCn1c(=S)[nH]c2cc(C(=O)N3CCN(C(=O)OCC)CC3)ccc2c1=O was read as IL-1B inflam inh inactive, DT40 TDP1 no CPT inconclusive, Six1-Eya2 blk inactive, DT40 TDP1 CPT inactive, TDP1 inh inactive[0.0935 µM] and CtBP-E1A blk inactive.
For CN(CCc1ccccn1)Cc1ccc(Cl)c(Cl)c1 the results were IL-1B inflam inh inactive, DT40 TDP1 no CPT inactive, Six1-Eya2 blk inactive, DT40 TDP1 CPT inactive and CtBP-E1A blk inactive.
O=C(NCCCN1CCOCC1)c1cccc(S(=O)(=O)Nc2ccc(F)cc2)c1 was read as IL-1B inflam inh inactive, DT40 TDP1 no CPT inactive, Six1-Eya2 blk inactive, DT40 TDP1 CPT inactive, TDP1 inh inactive and CtBP-E1A blk inactive.
